Out of some 5,500 compounds screened, about 2,000 (36%) were called active. Not shown: some 18% with an inconclusive outcome. Rule as the data show it: active = normalized growth mostly below about 0.91 (no sharp cut-off); inconclusive = no clear call, values can overlap the other calls; inactive = mostly above about 0.92. The list shows a part of the results.
Assay: chemical genetic growth profiling, strain panel (AID 1159580);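 also: tested at 20 µM; growth read once vehicle control cultures reached saturation at 30 °C; 1 = growth at the plate median or of vehicle wells; lower values mean less growth of the strain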
Conditions: S. cerevisiae deletion strains, growth OD

Measured: normalized growth

O=C1c2cccc(O)c2C(=O)c2c(O)cccc21
active: locus YJR043C, strain POL32, active compounds read low 0.767 | locus YJR066W, strain TOR1, active compounds read low 0.796 | locus YKL009W, strain mrt4, active compounds read low 0.844 | locus YKL160W, strain elf1, active compounds read low 0.835 | locus YKL190W, strain CNB1, active compounds read low 0.697 | locus YKR001C, strain vps1, active compounds read low 0.405 | locus YLR027C, strain aat2, active compounds read low 0.878 | locus YLR039C, strain RIC1, active compounds read low 0.178 | locus YLR058C, strain SHM2, active compounds read low 0.684 | locus YLR221C, strain rsa3, active compounds read low 0.856 | locus YLR258W, strain gsy2, active compounds read low 0.909 | locus YLR262C, strain YPT6 (second series), active compounds read low 0.406 | locus YLR262C, strain YPT6, active compounds read low 0.24 | locus YLR268W, strain sec22, active compounds read low 0.606 | locus YLR320W, strain mms22, active compounds read low 0.435 | locus YLR330W, strain CHS5, active compounds read low 0.688 | locus YLR371W, strain rom2, active compounds read low 0.789 | locus YLR418C, strain cdc73, active compounds read low 0.401 | locus YML016C, strain PPZ1, active compounds read low 0.82 | locus YML032C, strain rad52, active compounds read low 0.291 | locus YML120C, strain ndi1, active compounds read low 0.866 | locus YML124C, strain tub3, active compounds read low 0.802 | locus YMR058W, strain fet3, active compounds read low 0.747 | locus YMR078C, strain ctf18, active compounds read low 0.841 | locus YMR223W, strain ubp8, active compounds read low 0.668 | locus YMR231W, strain pep5, active compounds read low 0.882 | locus YMR263W, strain SAP30, active compounds read low 0.756 | locus YNL067W, strain RPL9B, active compounds read low 0.699 | locus YNL071W, strain lat1, active compounds read low 0.831 | locus YNL128W, strain TEP1, active compounds read low 0.638 | locus YNL153C, strain GIM3, active compounds read low 0.568 | locus YNL209W, strain ssb2, active compounds read low 0.879 | locus YNL233W, strain BNI4, active compounds read low 0.729 | locus YNL248C, strain rpa49, active compounds read low 0.55 | locus YNL250W, strain rad50, active compounds read low 0.463 | locus YNL271C, strain bni1, active compounds read low 0.847 | locus YNL298W, strain CLA4, active compounds read low 0.823 | locus YNL307C, strain MCK1, active compounds read low 0.669 | locus YNL322C, strain KRE1, active compounds read low 0.803 | locus YNR052C, strain pop2, active compounds read low 0.59 | locus YOL147C, strain pex11, active compounds read low 0.749 | locus YOR001W, strain rrp6, active compounds read low 0.855 | locus YOR061W, strain CKA2, active compounds read low 0.847 | locus YOR069W, strain VPS5, active compounds read low 0.79 | locus YOR070C, strain gyp1, active compounds read low 0.874 | locus YOR083W, strain WHI5, active compounds read low 0.793 | locus YOR106W, strain vam3, active compounds read low 0.577 | locus YOR136W, strain idh2, active compounds read low 0.845 | locus YOR144C, strain elg1, active compounds read low 0.886 | locus YOR184W, strain ser1, active compounds read low 0.375 | locus YOR270C, strain vph1, active compounds read low 0.364 | locus YOR290C, strain snf2, active compounds read low 0.796 | locus YPL051W, strain arl3, active compounds read low 0.737 | locus YPL106C, strain sse1, active compounds read low 0.705 | locus YPL240C, strain hsp82, active compounds read low 0.909 | locus YPL241C, strain CIN2, active compounds read low 0.847 | locus YPR163C, strain tif3, active compounds read low 0.775 | locus YPR167C, strain met16, active compounds read low 0.851 | strain wtn01, active compounds read low 0.752
inactive: locus YKL068W, active compounds read low 0.967 | locus YKL085W, strain MDH1 (second series), active compounds read low 0.944 | locus YKL085W, strain MDH1, active compounds read low 0.944 | locus YKR026C, strain gcn3, active compounds read low 0.97 | locus YKR091W, strain srl3, active compounds read low 0.97 | locus YLL001W, strain dnm1, active compounds read low 0.903 | locus YLL026W, active compounds read low 0.941 | locus YLL041C, strain sdh2, active compounds read low 0.953 | locus YLR102C, strain apc9, active compounds read low 0.961 | locus YLR113W, strain HOG1, active compounds read low 1 | locus YLR342W, strain FKS1 (second series), active compounds read low 0.923 | locus YLR342W, strain FKS1, active compounds read low 0.975 | locus YLR357W, strain rsc2, active compounds read low 0.995 | locus YLR384C, strain iki3, active compounds read low 0.936 | locus YMR125W, strain sto1, active compounds read low 0.959 | locus YMR129W, active compounds read low 0.972 | locus YMR205C, strain PFK2, active compounds read low 0.96 | locus YMR307W, strain GAS1, active compounds read low 0.677 | locus YNL183C, strain NPR1, active compounds read low 0.836 | locus YNL322C, strain KRE1 (second series), active compounds read low 0.965 | locus YNR049C, strain mso1, active compounds read low 0.942 | locus YOL012C, strain htz1 0.695 | locus YOR080W, strain dia2, active compounds read low 0.948 | locus YOR231W, strain MKK1, active compounds read low 0.895 | locus YOR265W, strain rbl2, active compounds read low 0.935 | locus YOR316C, strain cot1, active compounds read low 0.941 | locus YPL078C, strain atp4, active compounds read low 0.897 | locus YPL256C, strain CLN2, active compounds read low 0.996 | locus YPR119W, strain clb2, active compounds read low 0.931 | locus YPR141C, strain kar3, active compounds read low 0.966
